Source: PubChem BioAssay
Rows were chosen to be rich in hits. Some 7.9% of all compounds tested hit in one or more screens of this group.
LASV entry inh: inhibitors of Lassa virus binding or cell entry; 300,000 tested, 1.2% active; Lassa virus pseudotype entry inhibition, cell reporter; Potency, µM (titrated, usually from 37.9 µM), inactives show top-dose activity change, negative = inhibition, most hits filed as inhibitors; AID 540256; calls by dose curve; tested in HEK293 cells; also: potency is read from the fitted curve at half-maximal effect; nearly all actives have a fitted effect of over 50% in size
MARV entry inh: inhibitors of Marburg virus binding or cell entry; 300,000 tested, 1.8% active; Potency, µM (top dose mostly 37.8 µM), without a hit: top-dose activity change, negative = inhibition, usual class: inhibitors; Marburg virus pseudotyped entry inhibition, cell reporter; AID 540276; calls by dose curve; tested in HEK293 cells; also: potency is read from the fitted curve at half-maximal effect
HCMV inh: blocks human cytomegalovirus replication. AID 1259415. activity change, negative = inhibition, % at 57.5 µM. 410,000 tested, 4.5% active. HFF cells, HCMV-luciferase reporter, 72 h; hits give low values; in the data active = activity change below about -60%; inconclusive = no clear call, values can overlap the other calls; inactive = above about -39%
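Cell-based, HFFs, 1000 cells/well, 16 h 37C; cpds in DMSO + HCMV-luc, MOI 1 PFU/cell; 72 h 37C; OneGlo luminescence after 5 min RT; norm. to buffer vs Salinomycin 10uM.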
HCV inhibitor: inhibitors of hepatitis C virus infection | AID 651820 | Huh7.5.1 HCVcc-Cre infection, luciferase reporter, 44 h | Potency, µM (top dose mostly 41.8 µM), for the others: at the top dose activity change, negative = inhibition, hits mostly inhibitors | 340,000 tested, 3.4% active; active = well fitted inhibition curve with a large enough effect; inconclusive = small, poorly fitted or top-dose-only effect, or another doubt; inactive = no such curve, though single readings can be large or run the other way; also: potency is read from the fitted curve at half-maximal effect
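HCVcc-Cre virus at an moi near 0.5 was added right after compound to cells cultured 4 h from seeding (1,000 cells/well). Luciferase activity was determined 44 h later, 15 min after substrate addition at RT.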
FMDV inh: foot and mouth disease virus antiviral activity; FMDV antiviral cell-based qHTS; Potency, µM (series often up to 57.9 µM), for inactives: at the top dose activity change, negative = inhibition, hits mostly inhibitors; 410,000 tested, 1.2% active; calls by dose curve; tested in HEK293T cells; also: read-out not given here; potency is read from the fitted curve at half-maximal effect; nearly all actives have a fitted effect of over 45% in size
Starred values were filed as active, the others as inactive; u = inconclusive; x = not tested or not shown; [ ] = remark or other dose. % is scaled to controls: 0 for no effect and ±100 for the full control effect.

SMILES	LASV entry inh	MARV entry inh	HCMV inh	HCV inhibitor	FMDV inh
COc1ccc(-c2nc(-c3ccccc3)nc3ccccc23)cc1	x	x	-9	x	x
CC(C)c1ccc2c(c1)NC(c1ccc(F)cc1)=NC(c1cccs1)=N2	22%[46.1 µM]	-54%[46.1 µM]	14	x	24%
Cc1ccsc1C(=O)OCC(=O)N1CCc2ccccc2C1	18%	-23%[46.1 µM]	11	-12%	13%
O=C(OCc1ccccn1)C1CCN(C(=O)c2ccc(Cl)cc2)CC1	-22%	21%[46.1 µM]	-2	35%	1%
Cc1csc(NC(=O)c2cnc3ccccc3n2)n1	u	5.6µM*	-30	8%	u
Cc1ccc(Cn2ccc(NC(=O)CCSc3nc(-c4ccco4)cc(C(F)(F)F)n3)n2)cc1	u	u	35	11µM*	u
COc1ccc(N2CCn3c2nc2c3c(=O)n(CCCc3ccccc3)c(=O)n2C)c(OC)c1	u	u	-90*	14µM*	13µM*
CN1CCN(C(=O)c2ccccc2N(Cc2ccccc2)S(=O)(=O)c2ccccc2)CC1	-21%	u	-2	-7%	-23%
CCN(CC)CCSc1nnc2c3cc(F)ccc3n(CC)c2n1	6%[46.1 µM]	-18%[46.1 µM]	-27	x	-16%
CSc1ccccc1-n1nnnc1SCC(=O)Nc1ccccc1C	-12%	-6%	-18	11µM*	3%
COc1cc(NC(=S)NCCC(c2ccccc2)c2ccccc2)cc(OC)c1	u	u	u	22µM*	-5%
CC(C)C1CC(CCN)(c2ccccc2)CCO1 (stereo not drawn)	x	x	33	1%	-12%
COc1ccc2c(c1)oc(=O)c1c3ccccc3[nH]c21	x	x	-21	3.5µM*	0%
CCOC(=O)c1c(C)oc2c1c(C=NCc1ccccn1)c(O)c1ccccc12	14µM*	u	-32	4.5µM*	-22%
CCN(CC)CCCNC(=O)c1cc(-c2ccc(Cl)c(Cl)c2)on1	-20%	u	66	1.4µM*	0%
CN(Cc1ccccc1)Cc1nc2c(c(=O)n(C)c(=O)n2C)n1Cc1ccc(Cl)cc1	u	-1%	-17	14µM*	-5%
CC1CC(C)(C)Nc2ccc(OC(=O)c3ccco3)cc21 (stereo not drawn)	u	u	-107*	-3%	u
Cc1nc2ccn(Cc3cccs3)c(=O)c2cc1C(=O)NCc1ccc(Br)cc1	-33%[46.1 µM]	x	-63*	x	3%
CCOC(=O)[C@]12CCC=C1N(Cc1ccccc1)C(=O)[C@H](CC(=O)NCCC(C)C)C2	x	x	20	x	12%
Cc1cc(/C=N/Nc2ncnc(N)c2[N+](=O)[O-])c(C)n1-c1ccccc1	1.1µM*	u	-83*	u	3.5µM*
O=C(c1ccccc1)C1C(c2ccccc2)C1[N+](=O)[O-] (stereo not drawn)	17%	u	-3	0%	-14%
Clc1ccc2c(NNc3ccccc3Cl)ccnc2c1	3%	-21%	9	-1%	-3%
O=C(Nc1ccc(Nc2ccccc2)cc1)c1ccc(Cl)c([N+](=O)[O-])c1	x	x	-31	0%	-20%
Oc1ccccc1-c1n[nH]c(-c2ccccc2O)n1	u	u	-96*	u	-3%
CCCCCOc1ccc(C(C)(O)C(CN2CCOCC2)c2ccccc2)cc1 (stereo not drawn)	x	x	-23	u	-23%
SMILES	LASV entry inh	MARV entry inh	HCMV inh	HCV inhibitor	FMDV inh
COc1ccc2c(-c3ccccc3)cc(N3CCOCC3)nc2c1	u	u	-26	13µM*	u
COc1cccc(/C=N/NC(=O)C(=O)N/N=C/c2cccc(OC)c2O)c1O	u	u	-28	-14%	4%
O=C1Nc2ccc(C(=O)c3ccco3)cc2/C1=C/c1cc(Cl)c(O)c(Cl)c1	3.1µM*	x	x	x	x
COc1ccc(C(=O)C2CCCN(Cc3ccc(C#CCCO)cc3)C2)cc1F (stereo not drawn)	13%	1.1µM*	-28	-24%	u
COc1ccc(NC(=S)N2CCCN(Cc3cccc(Cl)c3)C2)cc1	u	u	0	-24%	-8%
COc1cc(/C=N/NC(=O)c2c(-c3ccccc3)noc2C)ccc1O	-9%	u	6	-1%	u
